# Tests used:
# Assay in all cases: DAPPL (digital affinity profiling via proximity ligation, sequencing); 10 mM Tris-HCl pH 7.5, 50 mM NaCl, 1 mM DTT, 4% glycerol, room temperature, 30 min; GST-TFs on glutathione beads, 16-mer random dsDNA library, 0.1% formaldehyde crosslink after washing; high values mean tight binding
# ELK1 = molecular target: T1, ELK1 (Homo sapiens, UniProt P19419 1-428); conditions: protein: recombinant; tags: N-terminal GST; dsDNA, one strand shown
# T1 sequence: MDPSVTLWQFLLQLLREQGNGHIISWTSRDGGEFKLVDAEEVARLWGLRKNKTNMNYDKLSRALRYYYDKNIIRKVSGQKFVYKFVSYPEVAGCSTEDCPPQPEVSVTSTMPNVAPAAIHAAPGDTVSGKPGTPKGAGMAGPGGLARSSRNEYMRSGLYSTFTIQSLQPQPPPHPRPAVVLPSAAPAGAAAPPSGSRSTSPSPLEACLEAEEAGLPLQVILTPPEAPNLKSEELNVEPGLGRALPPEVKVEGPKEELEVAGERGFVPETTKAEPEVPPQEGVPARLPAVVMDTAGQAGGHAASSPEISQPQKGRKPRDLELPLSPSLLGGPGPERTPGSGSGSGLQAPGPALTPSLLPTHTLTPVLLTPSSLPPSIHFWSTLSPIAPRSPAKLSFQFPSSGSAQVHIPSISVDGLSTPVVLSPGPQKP
# Method in brief: (§1)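 In yeast, human transcription factors were expressed with a GST fusion, then pulled down on glutathione beads and given DNA barcodes. Pooled with a tag-only sample, they were exposed to 200 nmole of a 16-mer random double-stranded DNA library (Tris/NaCl/DTT/glycerol buffer, room temperature, 30 min), washed, crosslinked with 0.1% formaldehyde, proximity-ligated using BsaI/T4 ligase for 1 h at 37 °C, PCR-amplified and read on an Illumina NextSeq500. Each hexamer's frequency of reads for a factor, divided by the matching frequency for the tag-only sample, gives the binding signal.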
# GABPA = molecular target: T2, GABPA (Homo sapiens, UniProt Q06546 1-454); conditions: protein: recombinant; tags: N-terminal GST; dsDNA, one strand shown
# T2 sequence: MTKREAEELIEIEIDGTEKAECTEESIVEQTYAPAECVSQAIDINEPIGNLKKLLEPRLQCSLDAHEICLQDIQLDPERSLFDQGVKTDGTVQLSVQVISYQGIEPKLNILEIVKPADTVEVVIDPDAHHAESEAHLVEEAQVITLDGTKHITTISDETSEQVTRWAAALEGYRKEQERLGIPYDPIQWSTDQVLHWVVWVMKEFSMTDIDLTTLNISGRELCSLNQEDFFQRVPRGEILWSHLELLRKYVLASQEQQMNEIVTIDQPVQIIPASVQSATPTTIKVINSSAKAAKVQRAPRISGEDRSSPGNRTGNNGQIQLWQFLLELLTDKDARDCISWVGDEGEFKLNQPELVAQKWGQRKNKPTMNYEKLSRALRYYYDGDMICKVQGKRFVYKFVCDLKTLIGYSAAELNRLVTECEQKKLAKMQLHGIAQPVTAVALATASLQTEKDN
# Method in brief: as §1
# ELF1 = ELF1 (Homo sapiens, UniProt P32519 1-619); conditions: protein: recombinant; tags: N-terminal GST; dsDNA, one strand shown
# ELF1, sequence (P32519 whole entry): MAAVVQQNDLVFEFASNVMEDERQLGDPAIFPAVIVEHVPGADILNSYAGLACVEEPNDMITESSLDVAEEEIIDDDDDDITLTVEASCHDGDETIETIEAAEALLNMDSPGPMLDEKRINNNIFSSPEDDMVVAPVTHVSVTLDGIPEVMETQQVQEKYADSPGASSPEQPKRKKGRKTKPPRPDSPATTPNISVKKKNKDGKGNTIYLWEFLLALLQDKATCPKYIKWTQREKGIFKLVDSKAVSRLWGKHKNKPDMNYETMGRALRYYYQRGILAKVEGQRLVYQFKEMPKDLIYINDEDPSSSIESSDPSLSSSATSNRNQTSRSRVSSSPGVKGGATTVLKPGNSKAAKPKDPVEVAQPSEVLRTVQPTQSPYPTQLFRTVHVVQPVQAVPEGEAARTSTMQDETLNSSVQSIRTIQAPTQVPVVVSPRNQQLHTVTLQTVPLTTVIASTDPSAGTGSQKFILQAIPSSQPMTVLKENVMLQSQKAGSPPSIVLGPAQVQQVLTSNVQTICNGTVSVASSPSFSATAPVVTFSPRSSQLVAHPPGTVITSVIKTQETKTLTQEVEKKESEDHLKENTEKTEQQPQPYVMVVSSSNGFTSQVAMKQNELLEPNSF
# Method in brief: as §1
# SPI1 = SPI1 (Homo sapiens, UniProt P17947 1-270); conditions: protein: recombinant; tags: N-terminal GST; dsDNA, one strand shown
# Method in brief: as §1
# HSF1 = HSF1 (Homo sapiens, UniProt Q00613 1-529); conditions: protein: recombinant; tags: N-terminal GST; chain copies: 3; dsDNA, one strand shown
# HSF1, sequence (Q00613 whole entry): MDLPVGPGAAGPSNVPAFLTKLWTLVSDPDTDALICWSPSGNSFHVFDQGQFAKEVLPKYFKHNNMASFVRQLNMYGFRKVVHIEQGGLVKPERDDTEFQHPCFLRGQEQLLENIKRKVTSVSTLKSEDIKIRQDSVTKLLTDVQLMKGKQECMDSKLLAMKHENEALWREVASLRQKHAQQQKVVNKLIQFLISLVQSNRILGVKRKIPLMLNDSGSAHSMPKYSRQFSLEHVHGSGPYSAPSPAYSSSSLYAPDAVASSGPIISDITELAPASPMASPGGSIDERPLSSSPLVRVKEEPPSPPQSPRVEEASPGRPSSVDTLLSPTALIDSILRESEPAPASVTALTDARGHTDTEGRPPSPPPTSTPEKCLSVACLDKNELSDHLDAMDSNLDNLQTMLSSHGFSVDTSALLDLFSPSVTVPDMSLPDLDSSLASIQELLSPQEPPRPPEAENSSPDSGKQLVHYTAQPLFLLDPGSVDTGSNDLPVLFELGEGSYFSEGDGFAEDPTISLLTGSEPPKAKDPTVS
# Method in brief: as §1
# ELF4 = ELF4 (Homo sapiens, UniProt Q99607 1-663); conditions: protein: recombinant; tags: N-terminal GST; dsDNA, one strand shown
# ELF4, sequence (Q99607 whole entry): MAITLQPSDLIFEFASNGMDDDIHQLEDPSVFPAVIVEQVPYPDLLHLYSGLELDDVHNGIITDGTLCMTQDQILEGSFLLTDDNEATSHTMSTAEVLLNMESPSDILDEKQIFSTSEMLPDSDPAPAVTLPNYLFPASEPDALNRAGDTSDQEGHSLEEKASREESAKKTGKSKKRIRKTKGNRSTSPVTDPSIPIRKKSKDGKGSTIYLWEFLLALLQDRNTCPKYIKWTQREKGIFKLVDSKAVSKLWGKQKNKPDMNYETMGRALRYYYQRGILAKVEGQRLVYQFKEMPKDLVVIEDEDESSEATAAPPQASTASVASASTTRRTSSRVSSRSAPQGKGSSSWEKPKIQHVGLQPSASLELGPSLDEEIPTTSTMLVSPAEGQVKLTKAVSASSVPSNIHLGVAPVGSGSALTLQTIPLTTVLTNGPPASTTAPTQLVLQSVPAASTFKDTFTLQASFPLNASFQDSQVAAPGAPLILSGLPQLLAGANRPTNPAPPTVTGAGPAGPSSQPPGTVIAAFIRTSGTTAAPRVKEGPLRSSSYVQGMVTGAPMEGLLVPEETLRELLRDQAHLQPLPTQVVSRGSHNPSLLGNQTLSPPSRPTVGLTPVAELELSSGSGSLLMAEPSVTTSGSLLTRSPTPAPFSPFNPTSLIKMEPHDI
# Method in brief: as §1
# ELK4 = molecular target: T3, ELK4 (Homo sapiens, UniProt P28324-2 1-405); conditions: protein: recombinant; tags: N-terminal GST; dsDNA, one strand shown
# T3 sequence: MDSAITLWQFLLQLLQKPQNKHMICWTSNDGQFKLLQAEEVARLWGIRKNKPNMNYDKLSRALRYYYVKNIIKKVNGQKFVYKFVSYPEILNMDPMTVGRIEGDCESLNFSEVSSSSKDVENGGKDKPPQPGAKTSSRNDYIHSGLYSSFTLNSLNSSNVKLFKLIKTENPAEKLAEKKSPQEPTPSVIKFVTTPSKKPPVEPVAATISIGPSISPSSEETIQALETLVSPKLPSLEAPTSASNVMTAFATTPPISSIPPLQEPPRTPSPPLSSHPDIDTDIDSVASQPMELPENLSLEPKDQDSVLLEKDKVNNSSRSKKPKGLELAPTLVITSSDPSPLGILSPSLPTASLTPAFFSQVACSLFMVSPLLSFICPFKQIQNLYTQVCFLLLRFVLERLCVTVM
# Method in brief: as §1
# ETV2 = molecular target: T4, ETV2 (Homo sapiens, UniProt O00321 1-342); conditions: protein: recombinant; tags: N-terminal GST; dsDNA, one strand shown
# T4 sequence: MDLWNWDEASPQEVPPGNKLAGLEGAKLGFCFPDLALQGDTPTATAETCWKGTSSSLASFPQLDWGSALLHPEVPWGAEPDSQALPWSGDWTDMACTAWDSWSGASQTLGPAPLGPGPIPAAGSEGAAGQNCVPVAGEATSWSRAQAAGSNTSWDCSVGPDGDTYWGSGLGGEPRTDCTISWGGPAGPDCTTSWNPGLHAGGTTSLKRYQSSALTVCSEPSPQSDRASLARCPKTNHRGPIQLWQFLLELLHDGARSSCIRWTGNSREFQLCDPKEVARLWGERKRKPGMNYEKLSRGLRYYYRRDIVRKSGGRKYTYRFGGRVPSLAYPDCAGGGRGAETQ
# Method in brief: as §1
# ELF3 = molecular target: T5, ELF3 (Homo sapiens, UniProt P78545 1-371); conditions: protein: recombinant; tags: N-terminal GST; dsDNA, one strand shown
# T5 sequence: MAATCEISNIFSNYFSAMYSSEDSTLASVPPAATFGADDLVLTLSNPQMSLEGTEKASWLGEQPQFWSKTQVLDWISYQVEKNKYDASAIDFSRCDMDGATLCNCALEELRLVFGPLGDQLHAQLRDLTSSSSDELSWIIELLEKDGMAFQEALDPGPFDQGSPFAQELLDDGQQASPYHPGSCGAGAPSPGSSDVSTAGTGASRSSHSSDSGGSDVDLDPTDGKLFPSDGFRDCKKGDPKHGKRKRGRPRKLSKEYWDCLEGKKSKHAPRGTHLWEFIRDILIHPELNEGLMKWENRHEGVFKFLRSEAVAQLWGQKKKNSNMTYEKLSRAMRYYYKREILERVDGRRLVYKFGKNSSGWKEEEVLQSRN
# Method in brief: as §1
# CRX = CRX (Homo sapiens, UniProt O43186 1-299); conditions: protein: recombinant; tags: N-terminal GST; dsDNA, one strand shown
# CRX, sequence (O43186 whole entry): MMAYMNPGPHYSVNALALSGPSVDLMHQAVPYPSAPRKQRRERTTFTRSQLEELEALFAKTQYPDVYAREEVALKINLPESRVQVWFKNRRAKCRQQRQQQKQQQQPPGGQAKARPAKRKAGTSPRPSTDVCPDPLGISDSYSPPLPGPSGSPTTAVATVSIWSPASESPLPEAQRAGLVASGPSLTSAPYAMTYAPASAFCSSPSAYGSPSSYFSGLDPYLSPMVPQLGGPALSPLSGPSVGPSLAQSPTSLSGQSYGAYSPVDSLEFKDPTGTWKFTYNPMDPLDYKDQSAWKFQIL
# Method in brief: as §1
# ERF = molecular target: T6, ERF (Homo sapiens, UniProt P50548 1-548); conditions: protein: recombinant; tags: N-terminal GST; dsDNA, one strand shown
# T6 sequence: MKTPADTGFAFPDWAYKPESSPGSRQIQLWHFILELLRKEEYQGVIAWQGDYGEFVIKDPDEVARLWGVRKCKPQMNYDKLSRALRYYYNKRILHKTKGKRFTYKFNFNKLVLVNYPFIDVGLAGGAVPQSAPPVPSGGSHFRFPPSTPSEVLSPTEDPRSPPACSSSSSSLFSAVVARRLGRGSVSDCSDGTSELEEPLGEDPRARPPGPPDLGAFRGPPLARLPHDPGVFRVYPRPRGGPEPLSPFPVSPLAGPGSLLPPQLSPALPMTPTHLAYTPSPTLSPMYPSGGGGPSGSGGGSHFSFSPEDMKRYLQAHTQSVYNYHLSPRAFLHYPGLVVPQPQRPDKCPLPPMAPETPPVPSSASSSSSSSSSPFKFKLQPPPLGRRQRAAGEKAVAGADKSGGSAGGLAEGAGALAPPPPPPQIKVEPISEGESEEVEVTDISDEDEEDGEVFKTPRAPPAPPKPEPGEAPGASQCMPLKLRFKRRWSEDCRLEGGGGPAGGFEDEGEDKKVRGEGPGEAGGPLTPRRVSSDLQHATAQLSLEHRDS
# Method in brief: as §1
# ETV3L = molecular target: T7, ETV3L (Homo sapiens, UniProt Q6ZN32 1-361); conditions: protein: recombinant; tags: N-terminal GST; dsDNA, one strand shown
# T7 sequence: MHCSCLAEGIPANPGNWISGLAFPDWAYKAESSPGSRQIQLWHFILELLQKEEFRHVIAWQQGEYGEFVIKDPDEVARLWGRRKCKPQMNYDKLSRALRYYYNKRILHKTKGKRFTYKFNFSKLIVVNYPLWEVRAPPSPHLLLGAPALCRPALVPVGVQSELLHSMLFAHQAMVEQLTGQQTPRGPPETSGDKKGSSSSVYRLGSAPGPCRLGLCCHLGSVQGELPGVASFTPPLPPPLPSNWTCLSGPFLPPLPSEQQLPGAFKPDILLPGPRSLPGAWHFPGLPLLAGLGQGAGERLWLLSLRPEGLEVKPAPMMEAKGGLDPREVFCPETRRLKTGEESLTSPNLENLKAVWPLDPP
# Method in brief: as §1
# ETS2 = molecular target: T8, ETS2 (Homo sapiens, UniProt P15036 1-469); conditions: protein: recombinant; tags: N-terminal GST; dsDNA, one strand shown
# T8 sequence: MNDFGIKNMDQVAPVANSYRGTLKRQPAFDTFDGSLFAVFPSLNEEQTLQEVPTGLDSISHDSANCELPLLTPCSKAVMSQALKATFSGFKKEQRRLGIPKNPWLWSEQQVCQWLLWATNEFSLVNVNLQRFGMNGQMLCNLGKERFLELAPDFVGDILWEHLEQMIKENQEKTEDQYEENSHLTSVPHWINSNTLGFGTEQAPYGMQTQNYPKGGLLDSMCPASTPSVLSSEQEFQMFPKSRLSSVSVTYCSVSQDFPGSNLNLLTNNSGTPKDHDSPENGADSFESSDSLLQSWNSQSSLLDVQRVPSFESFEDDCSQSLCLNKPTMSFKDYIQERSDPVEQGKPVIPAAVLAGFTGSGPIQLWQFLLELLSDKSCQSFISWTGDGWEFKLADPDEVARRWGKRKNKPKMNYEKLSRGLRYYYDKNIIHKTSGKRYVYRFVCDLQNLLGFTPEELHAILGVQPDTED
# Method in brief: as §1
# SPDEF = molecular target: T9, SPDEF (Homo sapiens, UniProt O95238 1-335); conditions: protein: recombinant; tags: N-terminal GST; dsDNA, one strand shown
# T9 sequence: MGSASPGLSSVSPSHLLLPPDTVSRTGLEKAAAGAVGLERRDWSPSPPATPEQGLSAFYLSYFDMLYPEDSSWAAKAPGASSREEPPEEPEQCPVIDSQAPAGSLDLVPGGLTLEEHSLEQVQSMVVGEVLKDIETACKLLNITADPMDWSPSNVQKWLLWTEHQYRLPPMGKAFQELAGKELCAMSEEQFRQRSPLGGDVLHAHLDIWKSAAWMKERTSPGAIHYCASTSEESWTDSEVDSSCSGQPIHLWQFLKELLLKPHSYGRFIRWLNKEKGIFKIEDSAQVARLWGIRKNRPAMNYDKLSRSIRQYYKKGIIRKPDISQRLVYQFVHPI
# Method in brief: as §1
# ETV7 = molecular target: T10, ETV7 (Homo sapiens, UniProt Q9Y603 1-341); conditions: protein: recombinant; tags: N-terminal GST; dsDNA, one strand shown
# T10 sequence: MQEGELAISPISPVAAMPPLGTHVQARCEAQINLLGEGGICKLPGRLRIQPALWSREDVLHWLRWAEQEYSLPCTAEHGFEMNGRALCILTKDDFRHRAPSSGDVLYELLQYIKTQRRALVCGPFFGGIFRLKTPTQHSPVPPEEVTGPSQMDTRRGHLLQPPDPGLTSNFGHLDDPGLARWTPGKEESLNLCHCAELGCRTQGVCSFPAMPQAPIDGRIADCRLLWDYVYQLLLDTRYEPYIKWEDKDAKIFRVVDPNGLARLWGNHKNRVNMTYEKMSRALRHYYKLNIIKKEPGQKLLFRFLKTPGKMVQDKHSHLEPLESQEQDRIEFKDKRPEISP
# Method in brief: as §1
# ELF5 = molecular target: T11, ELF5 (Homo sapiens, UniProt Q9UKW6-2 1-255); conditions: protein: recombinant; tags: N-terminal GST; dsDNA, one strand shown
# T11 sequence: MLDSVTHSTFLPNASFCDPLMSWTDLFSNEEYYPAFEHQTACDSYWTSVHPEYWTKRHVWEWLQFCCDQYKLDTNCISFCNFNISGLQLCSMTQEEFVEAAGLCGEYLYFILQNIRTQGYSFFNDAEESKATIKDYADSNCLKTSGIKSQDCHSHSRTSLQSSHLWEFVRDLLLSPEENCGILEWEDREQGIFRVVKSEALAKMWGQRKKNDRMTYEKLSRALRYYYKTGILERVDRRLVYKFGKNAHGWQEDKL
# Method in brief: as §1
# ETV3 = molecular target: T12, ETV3 (Homo sapiens, UniProt P41162-2 1-143); conditions: protein: recombinant; tags: N-terminal GST; dsDNA, one strand shown
# T12 sequence: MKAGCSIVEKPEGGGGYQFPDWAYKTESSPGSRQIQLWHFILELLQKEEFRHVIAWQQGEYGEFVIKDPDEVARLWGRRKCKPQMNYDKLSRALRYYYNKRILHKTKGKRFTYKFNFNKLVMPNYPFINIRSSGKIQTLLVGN
# Method in brief: as §1
# ETV6 = ETV6 (Homo sapiens, UniProt P41212 1-452); conditions: protein: recombinant; tags: N-terminal GST; dsDNA, one strand shown
# ETV6, sequence (P41212 whole entry): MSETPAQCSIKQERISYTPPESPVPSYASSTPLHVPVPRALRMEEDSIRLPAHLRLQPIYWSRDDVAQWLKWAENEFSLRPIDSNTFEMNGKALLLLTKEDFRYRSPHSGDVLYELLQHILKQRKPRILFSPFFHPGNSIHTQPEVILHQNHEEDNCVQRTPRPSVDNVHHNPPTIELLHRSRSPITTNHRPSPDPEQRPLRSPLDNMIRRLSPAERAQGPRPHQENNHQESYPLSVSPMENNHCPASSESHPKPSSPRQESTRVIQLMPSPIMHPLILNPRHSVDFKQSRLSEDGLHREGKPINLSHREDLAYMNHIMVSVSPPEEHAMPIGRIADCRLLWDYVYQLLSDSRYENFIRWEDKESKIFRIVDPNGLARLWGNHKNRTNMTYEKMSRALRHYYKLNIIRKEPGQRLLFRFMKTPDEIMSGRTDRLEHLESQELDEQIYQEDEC
# Method in brief: as §1
sequence,measurement,setting,value
AGAATA,binding signal,ELK1,"1.04 fold enrichment (6-mer frequency, TF over GST control)"
same,binding signal,GABPA,"1 fold enrichment (6-mer frequency, TF over GST control)"
same,binding signal,ELF1,"1.01 fold enrichment (6-mer frequency, TF over GST control)"
same,binding signal,SPI1,"1 fold enrichment (6-mer frequency, TF over GST control)"
same,binding signal,HSF1,"2.32 fold enrichment (6-mer frequency, TF over GST control)"
same,binding signal,ELF4,"1.06 fold enrichment (6-mer frequency, TF over GST control)"
same,binding signal,ELK4,"1.02 fold enrichment (6-mer frequency, TF over GST control)"
same,binding signal,ETV2,"1.07 fold enrichment (6-mer frequency, TF over GST control)"
same,binding signal,ELF3,"1.04 fold enrichment (6-mer frequency, TF over GST control)"
same,binding signal,CRX,"1.42 fold enrichment (6-mer frequency, TF over GST control)"
same,binding signal,ERF,"1.03 fold enrichment (6-mer frequency, TF over GST control)"
same,binding signal,ETV3L,"1.04 fold enrichment (6-mer frequency, TF over GST control)"
same,binding signal,ETS2,"1 fold enrichment (6-mer frequency, TF over GST control)"
same,binding signal,SPDEF,"1.04 fold enrichment (6-mer frequency, TF over GST control)"
same,binding signal,ETV7,"1.08 fold enrichment (6-mer frequency, TF over GST control)"
same,binding signal,ELF5,"1.04 fold enrichment (6-mer frequency, TF over GST control)"
same,binding signal,ETV3,"1.04 fold enrichment (6-mer frequency, TF over GST control)"
same,binding signal,ETV6,"1.07 fold enrichment (6-mer frequency, TF over GST control)"
